Source: PubChem BioAssay (NCI)
The panel holds about 83,000 compounds, 20% with a hit somewhere; the sample as a whole holds those more often.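 Note: values are percent growth. 100 is the growth of untreated cells, values between 100 and 0 indicate rising inhibition; between -100 and 0 indicates cell death.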 Active and inactive are the calls of the source.

System: ACHN renal
Experiment: NCI-60 one-dose screen, 48 h (100 = growth as untreated, 0 = no growth, -100 = all killed)
Details: 10 µM unless noted
Experimental: Growth inhibition of the ACHN human tumor cell line is measured as a screen for anti-cancer activity. Cells are grown in 96 well plates and exposed to the test compound for 48 hours. Compounds are tested at a single concentration, which is 10^-5 M for most compounds. The reported endpoint is percent growth (GI% or GIPRCNT), where numbers from 0 - 100% represent growth inhibition, and numbers from -100% - 0 represent cell death. For example, a value of 40 represents 60% growth inhibition. A value of 0 means no net growth occurred over the course of the experiment. A value of -40 indicates 40% of cells at the beginning of the experiment died by the end of the experiment. A value of -100 means all cells are dead at the end of the experiment.
NCI-60 Human Tumor Cell Lines Screen was performed using the standard one-dose NCI protocol, which is described in more detail at https://dtp.cancer.gov/discovery_development/nci-60/default.htm.
Compounds with GIPRCNT values below 10 were considered active. Activity score was based on GIPRCNT using the following formula: […]
Score is 0 for GIPRCNT values of 100 or above, 50 for GIPRCNT values of 0, and 100 for GIPRCNT values of -100.

Compound	growth
Cc1nc(Nc2ccccn2)sc1C(=O)CC(SCC(=O)Nc1ccc(Cl)cc1)c1ccccc1F (stereo not given)	24.6% (inactive)
Cc1ccc([C@H]2C(C(=O)c3ccc(Cl)cc3)C3(N[C@@H]2c2ccccc2)C(=O)Nc2ccccc23)cc1 (stereo not given in full)	22.5% (inactive)
COc1cccc(-c2nc(Nc3ccc(S(N)(=O)=O)cc3)c3ccccc3n2)c1	17.7% (inactive)
COc1ccc(-c2cc(C(=O)NCc3ccccc3)nn2-c2ccc(S(C)(=O)=O)cc2)cc1OC	104% (inactive)
COc1ccc(-c2nc3cc(C)ccc3n2CC(=O)N=Nc2c(O)[nH]c3ccc(Cl)cc23)cc1	5.37% (active)
O=[N+]([O-])c1ccc(/C=C/c2nc3ccccc3n3c(=S)[nH]nc23)cc1	72.7% (inactive)
O=C(COc1ccc(NC(=O)Nc2ccc(Cl)c(Cl)c2)cc1)N=Nc1c(O)[nH]c2ccccc12	36.9% (inactive)
CN1CCN(/C(=N\c2sc(-c3ccccc3)nc2-c2ccccc2)c2ccccc2)CC1	95.3% (inactive)
COc1ccc(C(=O)/C=C/c2cccc3ccccc23)cc1S(N)(=O)=O	-27.1% (active)
Cc1ccc(S(=O)(=O)c2nc(S(=O)(=O)c3ccc(C)cc3)c(Cl)s2)cc1	-92.3% (active)
CCN(CC)c1ccnc(CNCCSC(c2ccccc2)(c2ccccc2)c2ccc(OC)cc2)c1	12.2% (inactive)
CC1CN(c2oc(-c3ccc([N+](=O)[O-])cc3)nc2C#N)CC(C)O1 (stereo not given)	108% (inactive)
CCCCSc1nc(NCCc2c[nH]c3ccccc23)c(C#N)c(-c2ccc(F)cc2)n1	71.9% (inactive)
Cc1ccc(-c2nc(Nc3ccccc3S(N)(=O)=O)c3ccccc3n2)cc1	74% (inactive)
Cc1cc2nc3c([nH]c2cc1C)c1ccc(=O)cc1n3CCN(C)C	20.4% (inactive)
COc1cc2c(c(OC)c1OC)C(=O)CC(c1cccc(NC(=O)c3cc(NC(=O)[C@H](CO)NC(=O)OC(C)(C)C)ccc3Cl)c1)O2 (stereo not given in full)	46.1% (inactive)
CCCCSc1nc(Nc2ccc(C(C)=O)cc2)c(C#N)c(-c2ccc(OC)cc2)n1	2.58% (active)
COc1cccc(-c2c(C#N)c(-c3ccc(Cl)cc3)nc3n[nH]c(-c4ccc(Cl)cc4)c23)c1	56.2% (inactive)
COc1cc2oc(-c3cccc(C(=O)Nc4ccc(Cl)cc4)c3)cc(=O)c2c(OCC(=O)N[C@@H](Cc2ccccc2)C(=O)O)c1OC	97.2% (inactive)
CCC(C)(C)c1ccc(OCCCCN2CCN(c3ccncc3)CC2)cc1	68.9% (inactive)

Compound	growth
Cn1cc(-c2cc(N)n3nc(-c4cn(C)c5ncc(Br)cc45)cc3n2)c2cc(Br)cnc21	1.23% (active)
C#CCOc1cc(N(CC)CC)ccc1C(C(=O)NC(C)(C)C)N(C(=O)C1CCc2cc(F)ccc2O1)c1ccc(F)c(Cl)c1 (stereo not given)	61.6% (inactive)
O=c1[nH]c2ccccc2cc1CSc1cccc(Nc2nccc(-c3ccc4ccccc4c3)n2)c1	95.5% (inactive)
Cc1c(C(=O)NNC(=O)c2ccc(Cl)cc2)nnn1-c1ccc(Cl)cc1	103% (inactive)
OCC1(CCCc2ccccc2)CCCN(c2nccc3ccccc23)C1 (stereo not given)	51.8% (inactive)
NS(=O)(=O)c1ccc(N=Nc2c(O)n(CC(=O)Nc3ccccc3Cl)c3ccccc23)cc1	6.65% (active)
CCOc1ccc(C(=O)NC(=S)Nc2ccc(S(N)(=O)=O)cc2)cc1	101% [100 µM] (inactive)
C=C1CC[C@@H]2[C@]3(C)COC(c4ccccc4)O[C@@H]3CC[C@@]2(C)[C@@H]1C/C=C1/C(=O)OCC1OC(C)=O (stereo not given in full)	-100% (active)
CCC(C)(C)c1ccc(OCCCCCCN2CCN(c3ccncc3)CC2)cc1	48.3% (inactive)
Cc1cc(=O)oc2cc(OCCOc3ccc(/C=C/C(=O)Nc4ccccc4N)cc3)ccc12	37.1% (inactive)
CCOC(=O)COc1c(OC)c(OC)cc2oc(-c3cccc(C(=O)Nc4ccc(Cl)cc4)c3)cc(=O)c12	73.1% (inactive)
CN1CCN(c2ccc(C(=O)/C=C/c3cc(C(F)(F)F)cc(C(F)(F)F)c3)cc2)CC1	-99.2% (active)
CC(C)CCNC(=O)N/C(N)=N/c1nc2ccccc2s1	58.4% (inactive)
CC(=O)Oc1ccc(/C=C/C(=O)N[C@@H](Cc2ccccc2)C(O)C(=O)NCc2ccccc2)cc1OC(C)=O (stereo not given in full)	85.5% (inactive)
O=c1[nH]n(C(=S)N/N=C/c2ccccc2Cl)c(=O)c2ccccc12	5.27% (active)
O=C1c2c(c3c4cc(F)ccc4oc3c3[nH]c4ccc(Br)cc4c23)C(=O)N1O	-33.8% (active)
Cc1c(C(=O)NNC(=O)c2ccc(Cl)cc2)nnn1-c1ccc(Br)cc1	102% (inactive)
Cc1ccc([C@H]2C(C(=O)c3ccc(Cl)cc3)C3(N[C@@H]2c2ccccc2)C(=O)Nc2ccc(Br)cc23)cc1 (stereo not given in full)	47% (inactive)
Cc1ccc(C(=O)CSc2nc3ccc(F)cc3c(=O)n2-c2ccc(Cl)cc2)cc1	33.3% (inactive)
CCOP(=O)(OCCCl)c1nc(-c2ccc(C)cc2)oc1NCc1ccccc1 (stereo not given)	80% (inactive)
